AID504770: growth inhibitors of E. coli YBA685 in a screen for V. cholerae RctB (chromosome II replication) inhibitors; E. coli YBA685 rctB-dependent plasmid, OD600 growth, 3 h; stronger effect = lower value; AID 504770; z-score (concentration not given with the values); 0.27% of 130,000 active; in the data active means z-score below about -2, passing the limit was not always enough
PV pol inh: poliovirus RNA polymerase inhibition. % elongation, % (compound at 16.7 µg/mL). poliovirus polymerase elongation, fluorescence polarization; stronger effect = lower value. 0.66% of 150,000 active. P03300; in the data active means % elongation below about 90%
Target sequence (P03300 1749-2209 limits assumed): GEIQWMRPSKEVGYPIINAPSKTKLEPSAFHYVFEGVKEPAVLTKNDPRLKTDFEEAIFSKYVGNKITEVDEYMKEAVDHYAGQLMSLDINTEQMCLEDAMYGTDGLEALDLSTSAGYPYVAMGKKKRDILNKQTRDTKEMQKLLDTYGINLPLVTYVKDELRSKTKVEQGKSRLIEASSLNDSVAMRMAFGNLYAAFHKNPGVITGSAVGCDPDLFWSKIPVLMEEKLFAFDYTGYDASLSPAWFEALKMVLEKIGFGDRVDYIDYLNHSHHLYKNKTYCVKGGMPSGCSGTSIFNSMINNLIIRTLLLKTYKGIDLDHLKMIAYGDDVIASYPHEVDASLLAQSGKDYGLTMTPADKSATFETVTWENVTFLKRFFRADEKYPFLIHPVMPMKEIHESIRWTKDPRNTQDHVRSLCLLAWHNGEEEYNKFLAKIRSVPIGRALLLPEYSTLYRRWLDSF
Mtb MbtI inh: inhibitors of Mycobacterium tuberculosis siderophore enzyme MbtI. 0.89% of 100,000 active. P9WFX0. inhibition, % (concentration not given with the values). purified MbtI enzyme, fluorescence intensity read-out; in the data active means inhibition mostly above about 56%, no sharp cut-off; inactive means mostly below about 77%
MenB inh: blocks the Mycobacterium tuberculosis MenB enzyme; inhibition, % (test concentration not listed); P9WNP5; 0.43% of 100,000 active; MenB enzyme assay, absorbance read-out; in the data active means inhibition above about 21%, passing the limit was not always enough
Active calls of the source: *; · = not tested or not shown. Shown are actives, neighbours in structure and some others; about 1.4% of the full set was active somewhere.

SMILES	AID504770	PV pol inh	Mtb MbtI inh	MenB inh
Cn1ncc(Br)c1N1C(=O)C=CC1=O	-3*	·	·	·
C#CCn1c(=NC(C)=O)sc2cc(NC(C)=O)ccc21	-0.35	102	23	-2
NNC(=O)c1nn(-c2ccccc2)c(=O)c2c(N)scc12	0.35	91	41	1
CC(C)(C)C(=O)NC1CCN(S(C)(=O)=O)CC1	-0.35	102	-3	31*
CCOc1cc(OCC)c(/C=N/O)c(OCC)c1	0.65	·	·	·
Cc1noc(C)c1-c1nc(CS(=O)(=O)c2ccsc2)no1	-0.35	102	-2	-12
CCCc1cc(=O)c2c(O)cccc2o1	-0.55	·	·	·
COc1ccc(/C=C2/C(=O)N(C)c3ccccc32)cc1	0.25	100	17	-64
O=C(Nc1sc2c(c1C(=O)Nc1cccc(Cl)c1)CCCC2)c1cccs1	·	77*	·	·
CCOC(=O)c1ccccc1NC(=O)/C=C1/Nc2ccccc2NC1=O	-0.95	104	-11	-12
COc1cccc(NC(=O)Nc2cn(C)c(=O)c3ccccc23)c1	0.1	85*	-29	-14
c1ccc(-c2cn3c(nc4ccccc43)s2)cc1	-0.9	·	·	·
COc1cccc(OCC(=O)OC2CCS(=O)(=O)C2)c1 (configuration not stated)	-0.25	·	·	·
N#CC(C(=O)COc1ccccc1)c1ccccc1 (configuration not stated)	-1.4	102	54*	-10
Cc1ccc2c(CC(=O)NCc3ccccc3)coc2c1C	·	1.0*	·	·
Cc1ccc(/C(N)=N\O)n1C	1.6	102	·	52*
O=C1C=CC(=O)N1c1ccccc1	-7*	102	99*	-3
Cn1sc(=O)c2ccc(S(=O)(=O)NCCc3ccncc3)cc21	-2.5*	·	·	·
CCN1CCCC1CNCc1cccc(OC)c1OC (configuration not stated)	-0.25	103	1	38*
CC(C)Sc1nnc2oc3ccc(S(=O)(=O)N(C)C)cc3n12	-0.3	6.0*	14	17
CC1CCN(C(=O)c2ccc(Br)cc2)CC1	1.1	102	4	36*
COc1cc(/C=N/NC(N)=O)cc2sc(=O)oc12	-0.2	99	81*	-14
CC1CCN(C(=O)Cn2ncc3c2-c2ccccc2OC3)CC1	-0.15	102	-9	-7
Cc1ccc(-c2cn3c4ccccc4nc3n2CCCN2CCCCC2)cc1	-0.85	90*	·	-9
O=C1c2ccccc2S(=O)(=O)N1C(=O)c1cc(F)c(F)c(F)c1F	-1.2	100	-8	·
SMILES	AID504770	PV pol inh	Mtb MbtI inh	MenB inh
O=C1NC(c2ccc(C(F)(F)F)cc2)=CCN1c1ccccc1O	0.05	100	6	6
CN1CCN(C(=O)c2cc3ccccc3nc2Cl)CC1	0.7	·	·	·
CCn1cc(C(=O)O)c(=O)c2cc(F)c(N3CCN(C)CC3)cc21	-6.9*	104	11	11
CCOC(=O)CN1C(=O)C2CC=C(Cl)CC2C1=O (configuration not stated)	0.25	·	·	·
O=C(c1cccs1)N1CCN(C/C=C/c2ccccc2)CC1	-0.15	101	-7	43*
Cc1nc(-c2c[nH]c3ccccc23)c(C)s1	-1.1	73*	·	-15
COc1ccccc1-n1c(C)nc(=O)c(-c2ccccc2)c1C	-0.95	103	-220	-17
N#Cc1ccc(OCC(=O)N2CCCc3ccccc32)cc1	1.5	102	-2	·
Cc1ccc(C)c(C(=O)NCC(C)C)c1	-0.35	101	-18	-2
COc1ccc(C(=O)N2CC(C)CC(C)C2)cc1 (configuration not stated)	0.15	100	-5	-5
CN(C)/C=C1/C=C(c2ccccc2)OC1=S	2.9	99	80*	-168
FC(F)(F)CN(Cn1nc(-c2ccco2)oc1=S)Cn1nc(-c2ccco2)oc1=S	-0.2	76*	80	-8
COc1cc(/C=C2/C(=O)NN(c3ccc(Cl)cc3)C2=O)ccc1OC(=O)c1ccco1	-0.35	101	99*	-42
Clc1nsc2ccccc12	-0.9	·	96	-42
O=C(CSc1nnc(-c2ccoc2)c(-c2ccoc2)n1)c1ccc(N2CCCC2=O)cc1	0.15	97	21	25
O=C(/C=C/c1ccccc1Cl)Nc1ncn[nH]1	1.6	67*	·	-30
CCCNC(=O)c1ccc2c(c1)C(=O)N(CC(C)C)C2=O	-0.25	101	-15	-8

From PubChem
